This is an account of results in ChEMBL document CHEMBL4513216, “Probing the Open Global Health Chemical Diversity Library for Multistage-Active Starting Points for Next-Generation Antimalarials” (ACS Infect Dis, 2020).

Hit rate of the full screen: of about 65,000 compounds, about 2,100 (3.2%) showed an effect of 50% or more. The median lay at about -52%. For the sample, strong results were picked, then their nearest neighbours and some compounds at random.

The test deals with Plasmodium falciparum. The test can be described thus: Screen against P. falciparum Asexual Blood Stage (ABS), at 5uM. Format: functional, Dd2. The settings on record: tested at 5 uM.
With `CC(C)c1nc(CC(=O)N2CCN(C)CC2c2ccccc2)cs1` (stereo not drawn), the INHIBITION stood at -16.5%.
The result for `Cc1ccc(C(O)CN2CCN(Cc3nccn3C)CC2)cc1C` (stereo not drawn) reads 80.4%; that for `c1cc(CN2C[C@@H]3OCCN(CC4CCCO4)[C@@H]3C2)ccn1` (stereo partly drawn), -111%; that for `Cc1ccccc1CNCc1cc(Cl)ccc1O`, 75.4%.
Turning to `CCC(O)CN1CCN(C(=O)Cc2ccccc2Cl)CC1` (stereo not drawn), the INHIBITION is -113%.
With `Fc1ccc2[nH]c3c(c2c1)CCN1C(c2ccncc2)N2CCC31CC2` (stereo not drawn) the figure was 89.6%; with `COc1ccccc1CNC(C)c1ccc(-n2ccnc2)cc1` (stereo not drawn), 78.4%.
With `O=C(Cc1ccccc1F)N1CCN(Cc2noc(C3CC3)n2)CC1`, the INHIBITION is recorded as -69%.
With `C/C(=C\c1ccco1)CN(C)C(C)Cc1cc(C)ccn1` (stereo not drawn), the INHIBITION was determined as -0.191%.
Consider `O=C1NC[C@H]2CN(Cc3ccccn3)CCN12`, for which the INHIBITION came to -9.08%.
Regarding `Cc1nc(C2(NCc3cc(C#N)ccc3F)CCCCC2)no1`, the INHIBITION was -10.8%.
The result for `Cc1cc(C2CCC2)nc(NCCC23CCCN2CCC3)n1` reads 12.6%.
In the case of `Cc1ccccc1CC(=O)N1C[C@@H](O)[C@H](N2CCC(F)(F)CC2)C1`, the INHIBITION was -76.9%.
Take `c1cc(CN2CCOCC3(CCNCC3)C2)ccn1`: the INHIBITION is -114%.
In the case of `CCc1ncc(CN(CCc2ccccc2)Cc2cccs2)cn1`, the INHIBITION is given as -80.9%.
In the case of `CN1CC[C@H](N(Cc2ccccc2)CC2CC2)C[C@H](O)C1`, the INHIBITION came to 80.8%.
Consider `CN1CCN(C[C@@H]2OC[C@H]3CN(Cc4ccncc4)CC[C@H]32)CC1`, for which the INHIBITION was -51.3%.
For `CCCNC(=O)c1cn(C(C)(C)C)c2ncccc12`, the INHIBITION is on record as -149%.
For the molecule `O=C1Nc2ccccc2CC12CCN(CCO)C2` (stereo not drawn), the INHIBITION was -93.6%.
With `O=C(CC1CC1)N[C@@H]1CN(Cc2ccccn2)C[C@@H]2CCCO[C@@H]21` the figure was -65.3%; with `Cc1nccc([C@@H]2C[C@@H]3CCN(Cc4ccco4)C[C@H]3O2)n1`, -17.2%; with `c1cnc(NC[C@H]2OC[C@@H]3CCN(Cc4ccncc4)C[C@@H]32)nc1`, -102%.
With `Cc1cc(Oc2ccc(NC(=O)C3CC3)cc2)cc(C2CCNCC2)n1` the figure was 87.8%.
On to `COc1ccc(CC(=O)N2CCN(Cc3ccco3)C[C@H]2C)cc1OC`, for which the INHIBITION was determined as -28.9%.
For the molecule `Cc1cc(C(=O)N[C@H]2COC[C@@H]2N2CCOCC2)c2ccc(F)cc2n1`, the INHIBITION is reported as -31.3%.
Take `CC(NCC1CCN(CCO)CC1)c1ccc(OC(F)(F)F)cc1` (stereo not drawn): the INHIBITION is on record as 93.8%.
As to `Cc1ccc2c(n1)N(CCn1cccn1)CCN(CC1CC1)C2`, the INHIBITION was 77.6%.
For `O=C(c1nn(-c2ccccc2F)cc1O)N1CCC2(CC1)OCCO2`, the INHIBITION is recorded as -12.3%.
The result for `COc1c(CNCCc2c[nH]c3cc(F)ccc23)c(C(C)C)nn1C` reads 59.7%.
Take `COCc1cncc2c1CCN(Cc1cnn(C)c1)C2`: the INHIBITION was -135%.
With `c1ccc2c(c1)C(NC1CCCC1)CC21CCNCC1` (stereo not drawn), the INHIBITION is listed as 75.7%.
As for `CNC(=O)[C@H]1C[C@@H]2CN(Cc3c(C)noc3C)C[C@@H]2N1C(C)=O`, the INHIBITION is on record as -19.9%.
In the case of `Cc1nc(CN2CCC3(C2)CN(C(=O)c2conc2C)C3)cs1`, the INHIBITION is given as -65.1%.
Take `CN1CCC(N(Cc2ccco2)S(=O)(=O)c2ccc(Br)cc2Cl)CC1`: the INHIBITION was found to be 74.7%.
For `O=C(C[C@@H]1COC[C@H]2CN(Cc3ccncc3)C[C@@H]12)N1CCCC1`, the INHIBITION was -88%.
With `CC(=O)C1(c2ccccc2)CCN(C(=O)c2ccc3nnnn3c2)CC1` the figure was -106%; with `COCCN1CCO[C@H]2CN(Cc3cccc(C)n3)C[C@H]21`, -18.3%.
In the case of `COc1ccc(CNC(C)c2ccc(Cl)cc2)c(OC)c1OC` (stereo not drawn), the INHIBITION is reported as 80.9%.
As to `COCC(C)NC(=O)c1cn(C(C)(C)C)c2ncccc12` (stereo not drawn), the INHIBITION is on record as -120%.
The result for `CC[C@H]1CN2CC[C@H]1C[C@@H]2CNCc1ccc(N(C)C)cc1` reads 62.8%; that for `COc1ccc(CNC(C)Cn2cccn2)cc1F` (stereo not drawn), -60.6%; that for `CC(C)CCNc1c(C#N)c2c(c3nncn13)CN(C)CC2`, -35.1%.
As to `CCc1nccn1CCNC1CCN(c2nc3ccc(Cl)cc3s2)CC1`, the INHIBITION is listed as 85.7%.
On to `COCCN1CCOCC12CCN(C(=O)c1ccncc1)CC2`, for which the INHIBITION is -98.9%.
Regarding `O=C(NCC1CC[C@@]2(CNCCOC2)O1)c1cccnc1` (stereo partly drawn), the INHIBITION is -65.9%.
`N#Cc1cccc(N2CCCC3(CNCCO3)C2)n1` (stereo not drawn): the INHIBITION is -104%.
As to `COCCN1CC[C@]2(CN(Cc3cccnc3)C[C@H]2C)C1=O`, the INHIBITION is reported as 25.1%.
`COc1ccc(OC)c(CNCc2ccnc(N3CCCCC3)c2)c1`: the INHIBITION is 75.8%.
For the molecule `O=S(=O)(NC[C@H]1C[C@@H]2CCN1C[C@@H]2CN1CCOCC1)c1ccccc1`, the INHIBITION is reported as -71.9%.
For `CC(c1cccc(O)c1)N(C)S(=O)(=O)c1cccnc1` (stereo not drawn), the INHIBITION is recorded as 71.4%.
With `Cc1nc(CC(=O)N2CCCC[C@H](N(C)C)C2)cs1` the figure was -56.95%; with `CCOC(=O)[C@@H]1[C@@H](c2ccccc2)CN2CCN(S(C)(=O)=O)C[C@H]12`, -73.1%.
As for `COc1ccc(OC)c(C2SCC(=O)Nc3n[nH]cc32)c1` (stereo not drawn), the INHIBITION is reported as -130%.
Turning to `CNS(=O)(=O)CC(=O)NC(C)Cc1ccccc1Br` (stereo not drawn), the INHIBITION is on record as -184%.
Consider `CCN1CCc2c(cccc2NC(=O)N(C)C2CCSC2)C1` (stereo not drawn), for which the INHIBITION was found to be -40.2%.
For `CCN1CCN(C(=O)COc2ccc(CN(C)S(C)(=O)=O)cc2)CC1`, the INHIBITION was 3.25%.
With `c1cnc(N2CCOC3(COCCN(Cc4cc[nH]n4)C3)C2)nc1` (stereo not drawn) the figure was -27.9%; with `COCCN1CCO[C@H]2[C@H](OCc3cccc(C)n3)CC[C@@H]21`, -74.3%.
In the case of `Cc1cc(N(C)C)nc(N2CCCC2c2cccnc2)n1` (stereo not drawn), the INHIBITION is listed as -15.1%.
With `Cc1sc2nc(CCN)nc(N(CCN(C)C)CC3CCCO3)c2c1C` (stereo not drawn), the INHIBITION came out at 70.2%.
With `CN1CCCC(c2cccc(Cc3ccccc3Cl)n2)C1` (stereo not drawn) the figure was 70.3%; with `Cc1ccc(NCCCNC(=O)C2CCCN(Cc3ccco3)C2)nc1` (stereo not drawn), 70.6%.
As for `c1cncc(CN2CCO[C@@H]3CN(Cc4ccoc4)CC[C@@H]3C2)c1`, the INHIBITION is 30.1%.
For the molecule `Cc1ccc(-c2cn3c(n2)CO[C@@H](CNCc2nccn2C)C3)cc1`, the INHIBITION is reported as 87.4%.
With `Cc1ccc(N2C[C@@H]3OCCN(Cc4c(C)noc4C)[C@@H]3C2)nn1` the figure was 6.3%; with `O=C(C1CCCCC1)N1CCO[C@@H]2CNC[C@@H]21`, -65.1%.
For the molecule `CCN1CCC2(CC1)CC(NCc1ccncc1)c1ccccc1O2` (stereo not drawn), the INHIBITION came out at 77.7%.
Take `CN1CCC(n2cc3nc(N)[nH]cc-3c2=O)CC1`: the INHIBITION came to -44.7%.
For `CC(C)CN1CCC(NCCNc2cccnc2)CC1`, the INHIBITION came out at 79.1%.
As for `CCC(O)CN1CCN(C(=O)Cc2cc(C)ccc2OC)CC1` (stereo not drawn), the INHIBITION is given as -68.2%.
For `O=C1C[C@@H]2CC[C@H](CN1)N2C1CCOCC1`, the INHIBITION is -0.465%.
With `Cc1cc(N2CCN3CCCCC3C2)n2nc(C)c(C)c2n1` (stereo not drawn), the INHIBITION is reported as -76.1%.
In the case of `CN(CCc1ccc(F)cc1)Cc1nc2c(cnn2C)c(=O)[nH]1`, the INHIBITION was -97.7%.
On to `Fc1cccc(N2CCCC3(C2)CN(c2ncccn2)CCO3)c1` (stereo not drawn), for which the INHIBITION was 70.6%.
With `Cc1ccsc1CNCC1CCCN1c1cccnn1` (stereo not drawn) the figure was 78.8%; with `O=C(Nc1ccccc1)[C@H]1C[C@H]2CN(Cc3cccnc3)C[C@@H]1O2`, -15%; with `Cc1c(C)n(CC(O)CN2CCN(CCO)CC2)c2c(Cl)cccc12` (stereo not drawn), 88.6%.
`CN1CCOCC2(CCCN(C(=O)Cc3ccncc3)C2)C1` (stereo not drawn): the INHIBITION was -195%.
As to `O=C(Cc1cccnc1)N1C[C@@H]2CC[C@H]1CN(Cc1ccc(F)cc1)C2`, the INHIBITION is on record as -13.8%.
For `C[C@@H]1CN(C2CCOCC2)C[C@]12CCN(c1cccnc1)C2=O`, the INHIBITION is -104%.
Take `Cc1sc2c(C3CCCN(C)C3)nc(C)n2c1C` (stereo not drawn): the INHIBITION amounted to 42.7%.
As to `CCOCCN1CCO[C@H]2[C@H](OCc3ccccn3)CC[C@@H]21`, the INHIBITION is given as -65.4%.
With `CCN(CC1CCCN(CCc2cccc(OC)c2)C1)C(=O)CN(C)C` (stereo not drawn), the INHIBITION is listed as 83.3%.
For the molecule `Cc1cc(CN2C[C@@H]3CCCO[C@@H]3[C@H](Nc3ccccn3)C2)no1`, the INHIBITION is recorded as -62.6%.
Consider `CC(C)N1CCO[C@H]2CN(C(=O)c3ccncc3F)C[C@H]21`, for which the INHIBITION is recorded as -88.4%.
As to `Cc1nnc(N2CCCC3(CN(Cc4cccnc4)CCO3)C2)o1` (stereo not drawn), the INHIBITION is -77.8%.
With `Cc1nc(-c2cccc(N3CCC(N4CCCC4)CC3)c2)cs1` the figure was 71.6%; with `CCc1cnc(N)nc1NCCCn1cc(Cl)cn1`, 84.5%.
With `CN(C)c1nccc(N2CCO[C@H]3CN(Cc4ccsc4)C[C@H]32)n1` the figure was 69.7%; with `CC(=O)N1CCOCC2(CN(Cc3ccccn3)CCO2)C1` (stereo not drawn), -107%.
Take `COc1cccc(CC(C)NC(=O)NCCc2cccnc2)c1` (stereo not drawn): the INHIBITION was -58.4%.
On to `c1ccc(-c2ncc3c(n2)C2(CCN(CC4CC4)C2)COC3)cc1` (stereo not drawn), for which the INHIBITION is recorded as 32%.
Regarding `CCN1CCC2(CC1)NC(=O)c1cc(Br)ccc1-n1nnnc12`, the INHIBITION amounted to -47.7%.
As to `COc1ccc(NC(=O)Nc2cnc(N3CCN(C)CC3)nc2)cc1Cl`, the INHIBITION is given as 87.9%.
As for `Cc1ccc(N2CCO[C@H]3CN(Cc4ccncc4)C[C@H]32)nn1`, the INHIBITION is recorded as -111%.
Turning to `Cc1cc(-c2cnc(N3CCCC3)nc2C(C)C)on1`, the INHIBITION is given as 10.2%.
Consider `CCOC(=O)N1CC2(CCNCC2)c2cc(Cl)ccc21`, for which the INHIBITION stood at 78%.
As to `O=C1CO[C@H]2CN(Cc3cccnc3)C[C@H]2N1`, the INHIBITION is listed as -119%.
